About 950 (1.4%) of roughly 69,000 compounds showed an effect of 50% or more. For the sample, strong results were picked, then their nearest neighbours and some compounds at random.
Each compound was assayed on Mycobacterium tuberculosis (assay: Cornell M. t heat shock assay; further: in the data most compounds retested in dose-response had high values).
Format: functional, organism-based
Parameters: dose or concentration left out as unconfirmed

| SMILES | Percent Effect [%] |
| --- | --- |
| CCSCCNc1nc(-c2ccccn2)nc2c1c(C)nn2C | 102 |
| Cn1cc(C(NCc2ccc(F)cc2)c2cccc(F)c2)cn1 (centres undefined) | -7.107 |
| O=C(Cc1cccc(F)c1F)NS(=O)(=O)c1ccc(Cl)cc1F | -11.18 |
| CC(CCSc1ccccc1)N1CCN(C(=O)c2cccs2)CC1 (centres undefined) | 96 |
| CN(CCCO)Cc1cc(Cl)ccc1OCC(O)CN1CCCCCC1 (centres undefined) | 44.14 |
| O=C(O)C(F)(F)F.c1ccc(N2CCOC3(CCCN(c4ncccn4)C3)C2)nc1 (centres undefined) | 36.25 |
| CCCN(CC)c1cc(C2CCNCC2)nc(C)n1 | -15.84 |
| Oc1cc(C2CCCCN2Cc2cccs2)nc(-c2ccccn2)n1 (centres undefined) | 103.7 |
| C=C1C(C)(C)[C@H]2CC[C@]1(C(=O)N1CCC(n3cc(CCO)nn3)CC1)C2 | -7.185 |
| O=C(O)C(F)(F)F.O=C(c1cscn1)N1CC[C@@H]2[C@@H]1CCN2CC1CCOCC1 | 39.35 |
| Cc1ccc(CN2CCC3(CC2)CN(c2ccccc2)C(=O)CO3)o1.O=C(O)C(F)(F)F | -15.41 |
| Cc1ccc(C2(O)CCN(Cc3nc(C)n4ccccc34)CC2)nc1 | 43.96 |
| Cc1cc(C)c(CNC(=O)NCC2CCOC2)c(=O)[nH]1 (centres undefined) | -20.09 |
| CC(C)c1nc(CSc2nnc(C3CC3)n2CC(N)=O)no1 | -3.28 |
| Cc1cc(C)nc(N2CCCC(C(=O)Nc3n[nH]c(C(C)C)n3)C2)n1 (centres undefined) | 13.11 |
| Cc1nc(N)c2ccc(C3CCCN3)nc2n1.Cl (centres undefined) | -2.129 |
| Cc1noc(C)c1CN1C[C@@H]2COC[C@@H](C(=O)N3CCCCO3)[C@@H]2C1.O=C(O)C(F)(F)F | -3.514 |
| CN1CCCCc2c1nc1c(c2N)CCC1.O=C(O)c1cc([N+](=O)[O-])ccc1Cl | -19.05 |
| Cc1cc(N2CCCC2c2nnc3n2CCCCC3)nc(C)n1 (centres undefined) | 66.84 |
| CN(Cc1noc(C2CC2)n1)C1CCN(Cc2ccncc2)C1 (centres undefined) | 51.32 |
| Cc1ccc(C(=O)N2CCc3ccc(=O)n(CCN(C)C)c3CC2)o1.O=C(O)C(F)(F)F | -16.57 |
| COc1ncccc1C(=O)N1CC[C@]2(C[C@@H](Oc3cccnc3)CO2)C1.O=C(O)C(F)(F)F.O=C(O)C(F)(F)F | -28 |
| CN1CC(=O)N(c2cnn(C)c2)CC12CCN(Cc1cccnc1)C2.O=C(O)C(F)(F)F.O=C(O)C(F)(F)F.O=C(O)C(F)(F)F (centres undefined) | -54.01 |
| Cn1cc(CN2C[C@@H]3COC[C@]3(CNC(=O)c3ccccc3)C2)cn1.O=C(O)C(F)(F)F | -17.03 |
